Sampled rows, rich in hits. Any-hit rate of the full collection: about 3.3%.
M18AAP inhibitor: blocks P. falciparum M18 aspartyl aminopeptidase; recombinant PfM18AAP, H-Glu-NHMec fluorogenic cleavage; inhibition, % at 7.35 µM; hit rate 1.2% among 290,000;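 active means inhibition above the campaign mean inhibition over all tested compounds plus 3 SD, cut at about 28% in these data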;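 further: 0% = plate median of test compound wells and 100% = 2 mM ZnCl2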
PfGluPho inh: PfG6PD (Plasmodium falciparum) enzyme inhibition. PfGluPho enzyme, NADPH resazurin-diaphorase fluorescence. inhibition, % at 20 µM. hit rate 0.78% among 350,000. AID 504690;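 active means inhibition reaching at least a set limit at 20 µM in the primary screen, cut at about 59% in these data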;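 further: 0% = DMSO wells with substrate and 100% = DMSO wells lacking glucose-6-phosphate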
PRMT1 inh: blocks human protein arginine methyltransferase 1 | recombinant PRMT1, activity-based probe fluorescence polarization | hit rate 1.3% among 370,000 | inhibition, % at 2.79 µM;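 active means inhibition above about 21% made by adding two undisclosed values, limit read from the data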
MBD2 inh: MBD2-methylated oligo binding inhibition; TR-FRET, MBD2 binding to methylated oligonucleotide; hit rate 0.31% among 370,000; inhibition, % at 4.4 µM; in the data active means inhibition above about 13%
UHRF1 binding: UHRF1 methyl-DNA binding inhibition; hit rate 0.75% among 370,000; inhibition, % at 4.4 µM; AID 687016; UHRF1 binding to methylated oligo, TR-FRET; Q96T88; in the data active means inhibition above about 21%;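 further: UHRF1 SRA domain binding a hemimethylated CpG hairpin DNA probe; 0% = median of test compound wells and 100% = reference inhibitor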
Target sequence (Q96T88 whole entry, looked up, the tested form may be a part): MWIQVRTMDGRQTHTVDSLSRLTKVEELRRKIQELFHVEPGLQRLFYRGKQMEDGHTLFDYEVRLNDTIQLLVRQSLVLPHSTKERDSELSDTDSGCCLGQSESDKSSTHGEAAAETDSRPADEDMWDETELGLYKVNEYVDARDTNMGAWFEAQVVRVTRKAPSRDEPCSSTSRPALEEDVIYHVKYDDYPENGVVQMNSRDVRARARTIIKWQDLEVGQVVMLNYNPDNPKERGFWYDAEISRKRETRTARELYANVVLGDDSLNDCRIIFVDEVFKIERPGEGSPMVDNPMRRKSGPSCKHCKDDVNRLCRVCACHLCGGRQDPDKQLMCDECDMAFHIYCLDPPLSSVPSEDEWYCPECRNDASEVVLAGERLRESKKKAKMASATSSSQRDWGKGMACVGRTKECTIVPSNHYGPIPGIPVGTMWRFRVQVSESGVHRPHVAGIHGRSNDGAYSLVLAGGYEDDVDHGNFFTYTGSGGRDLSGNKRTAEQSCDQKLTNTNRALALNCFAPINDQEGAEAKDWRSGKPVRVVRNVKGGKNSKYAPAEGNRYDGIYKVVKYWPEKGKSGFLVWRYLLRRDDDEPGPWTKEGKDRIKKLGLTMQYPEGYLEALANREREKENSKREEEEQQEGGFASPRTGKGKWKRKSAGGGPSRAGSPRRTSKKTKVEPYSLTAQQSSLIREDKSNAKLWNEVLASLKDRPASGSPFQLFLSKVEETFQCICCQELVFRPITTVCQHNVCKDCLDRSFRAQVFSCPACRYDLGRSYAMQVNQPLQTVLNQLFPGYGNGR
PRMT1 inh conf: confirmation of human PRMT1 inhibitors. shares compounds with PRMT1 inh. recombinant His-PRMT1, activity-based probe fluorescence polarization. inhibition, % at 2.79 µM. hit rate 42% among 3,300;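 active means mean inhibition across replicates above the hit cutoff derived for the earlier primary screen, cut at about 22% in these data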
Starred values were filed as active, the others as inactive; / = no result given.

SMILES	M18AAP inhibitor	PfGluPho inh	PRMT1 inh	MBD2 inh	UHRF1 binding	PRMT1 inh conf
Cc1ccccc1CS(=O)(=O)c1cnc2ccccc2n1	5	20	-1	-4	-3	/
O=C(CN(CCc1ccccc1)S(=O)(=O)c1cccs1)N1CCOCC1	/	/	0	1	2	/
Fc1cccc(Cc2c(-c3ccco3)nc3c(Cl)cc(C(F)(F)F)cn23)c1	/	/	38*	4	18	23*
CC1(C(=O)CSc2nc3ccccc3[nH]2)CCC(=O)O1 (stereo not drawn)	-1	-8	60*	-6	-9	41*
COC(=O)C[C@@H]1CC[C@@H]2[C@@H](COc3ccc(NC(=O)Nc4ccccc4)cc3C(=O)N2C)O1	/	/	0	-7	0	/
O=C1N2Cc3ccccc3C2CS(=O)(=O)N1CCc1ccccc1 (stereo not drawn)	/	/	-2	3	-1	/
COc1cccc(NC(=O)c2nc(S(C)(=O)=O)ncc2Cl)c1	-82	10	40*	6	1	14
Cc1ccc(NC(=O)CC2SC(=O)NC2=O)cc1 (stereo not drawn)	-5	-4	56*	0	-9	76*
C=CCN1C(C(=O)OC)CN(Cc2cn(Cc3ccc(OC)cc3)nn2)CCS1(=O)=O (stereo not drawn)	/	/	1	4	14	/
O=[N+]([O-])c1cc(-c2ncccn2)c([N+](=O)[O-])s1	-49	123*	28*	-9	-12	37*
Cc1ccc(O)c(NC(=O)C2=CC(c3ccco3)=NS(=O)(=O)N2C)c1	7	-1	97*	-5	-2	-1
CCCS(=O)(=O)c1c(S(=O)(=O)CCC)c2c(N)cccn2c1C(=O)c1ccc(Br)cc1	0	33	14	4	-1	/
O=C(Sc1ccc(Cl)cc1)c1ccccn1	/	12	47*	3	0	44*
CCCCn1c(N)c(N(CCC(C)C)C(=O)CSc2nc3ccccc3n2C)c(=O)[nH]c1=O	/	10	27*	4	1	19
Cc1nc2sc(C(c3ccco3)N3CCN(c4ccccc4F)CC3)c(O)n2n1 (stereo not drawn)	-2	-12	2	-4	-4	/
COc1cccc(-c2nc(=S)c3c(n2Cc2ccco2)CCCC3)c1	-25	32	26*	9	3	1
NS(=O)(=O)c1ccc(CNC(=O)/C=C/c2c(F)cccc2Cl)cc1	8	-2	4	-1	1	/
CCCNc1cc(=O)n(C)c(=O)n1C	-4	-13	0	-1	-1	/
CCN(CC)c1ccc(/C=C(/C#N)c2nc3ccc(C)cc3[nH]2)c(OC(C)C)c1	3	9	48*	-4	-16	53*
Cc1noc(NS(=O)(=O)c2ccc(NC(=O)CSc3nc4ccccc4s3)cc2)c1C	-11	-20	40*	-5	-2	37*
COc1cc2c(cc1OC)C(c1cc(OC)c(OC)c(OC)c1)C1(O)C(=O)OCC1(O)C2 (stereo not drawn)	/	14	-1	7	21	/
O=C(N/N=C\c1ccc([N+](=O)[O-])o1)c1cncc(Br)c1	14	23	34*	3	2	6
CCOC(=O)C1CCCN(C2CC(=O)N(c3ccc(NC(C)=O)cc3)C2=O)C1 (stereo not drawn)	-5	14	37*	7	6	1
COc1ccc(N2C(=O)CC(Sc3ncn[nH]3)C2=O)c(OC)c1 (stereo not drawn)	-31	-2	89*	-1	12	36*
COc1ccc(NC(=O)CSc2nnc(-c3ccncc3)o2)c(OC)c1	/	-14	0	2	-1	/
SMILES	M18AAP inhibitor	PfGluPho inh	PRMT1 inh	MBD2 inh	UHRF1 binding	PRMT1 inh conf
O=C(Nc1cccc(Cl)c1)Nc1ccccc1C(=O)O	13	29	-5	4	4	/
O=C(NCCc1ccccc1)c1ccc(Sc2ccccc2Cl)c([N+](=O)[O-])c1	/	/	-3	1	-5	/
COc1cccc(-c2ncn(CCc3ccccc3OC)c2CC(C)C)c1	/	/	3	0	-3	/
Cc1ccccc1-n1c(O)cc(=O)[nH]c1=S	7	7	28*	8	21*	2
O=C(N/C(=C\c1ccco1)C(=O)N1CCOCC1)c1ccccc1Cl	7	9	29*	3	2	9
COc1ccc(C(=O)N=C2SC3CS(=O)(=O)CC3N2Cc2ccccc2)cc1OC (stereo not drawn)	2	9	0	7	2	/
COc1ccc(NC(=O)/C=C/c2ccc(C)o2)cc1S(=O)(=O)N1CCOCC1	-28	37	45*	8	7	30*
